From PubChem BioAssay
An excerpt weighted towards active compounds, which were near 2.6% of everything screened.
LGR2 inh: inhibitors of bursicon-induced LGR2 CRE-luciferase signal, primary screen, cell-based, HEK293, CRE-luciferase reporter, bursicon stimulation; inhibition, % at 9.99 µM; bursicon-stimulated, 4 h; actives 0.35% (n = 380,000); AID 720647, 2013; Drosophila bursicon receptor LGR2 (rickets);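 active = drop in luminescence signal, shown as inhibition above about 50% in the replicate tests, limit read from the data, passing the limit was not always enough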;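 note: agonist challenge used bursicon conditioned medium at about half maximal strength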
EWS-Fli inh: EWS/Fli-driven NR0B1 reporter inhibitors, primary screen, A673 cells, NR0B1 luciferase, luminescence, MLPCN library; viability-normalised; inhibition, % at 12.6 µM; actives 0.67% (n = 350,000);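 active = mean inhibition of at least 50% after viability correction, with every replicate also passing that limit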;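 note: firefly luciferase signal divided by Alamar Blue viability fluorescence both relative to DMSO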
TROY NFkB inh: inhibitors of TROY-driven NF-kB signaling, primary screen, Q293 LMP1-TROYcd cells, NF-kB luciferase, uHTS. Q293 LMP1-TROYcd NF-kB luciferase reporter, 4 h. actives 0.98% (n = 360,000). inhibition, % at 10 µM. AID 1347056, 2019;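 active = compounds whose plate-normalised and pattern-corrected inhibition of the luciferase reporter signal at the single screening dose is 50% or more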
TWEAK Fn14 block: inhibitors of TWEAK-Fn14 signaling, primary screen, luciferase reporter cells, uHTS; inhibition, % at 10 µM; actives 2% (n = 360,000); AID 1159606, 2016; TWEAK-stimulated Fn14 reporter cells, luciferase luminescence, 8 h; in the data active = inhibition above about 50%
LMP1 NFkB inh: EBV LMP1-driven NF-kappaB luciferase reporter inhibitors, primary screen, cell-based, luminescence, single point; actives 0.69% (n = 350,000); LMP1-induced NF-kappaB luciferase reporter cells; AID 504558, 2011; inhibition, % at 12.5 µM; in the data active = inhibition above about 41%;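 note: 0% = neutral control wells and 100% = reference inhibitor control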
An asterisk follows results filed as active; ? = inconclusive; / = not tested or not shown.

SMILES	LGR2 inh	EWS-Fli inh	TROY NFkB inh	TWEAK Fn14 block	LMP1 NFkB inh
O=C1C=C(O)c2c(O)cc(O)c(O)c2C1=O	-12	-10	6	70*	9
CC(=O)c1c(NCc2ccccc2)nc(=O)n(-c2ccccc2)c1C	/	/	-16	4	-1
CCN(C(=O)CSc1nnc(Nc2cccc(C)c2C)s1)C1CCS(=O)(=O)C1 (stereo not drawn)	/	-4	4	-18	47*
COc1ccc(C2=CC(=O)CC(c3ccc(OC)cc3)C2)cc1 (stereo not drawn)	-10	-20	-49	-21	24
Cc1cc(Cl)ccc1OCC(=O)NNC(=O)C1CCN(c2ncnc3sc(C)c(C)c23)CC1	-5	6	72*	82*	7
CCOC(=O)N1CCC(NC(=O)C2CCCN(Cc3nc(-c4cccc(Cl)c4)oc3C)C2)CC1 (stereo not drawn)	-9	22	21	39	53*
Brc1ccc(N=Nc2ccc3ccccc3n2)cc1	95*	77*	76*	99*	63*
COc1cc(C)cc(C(=O)C=Cc2ccccc2)c1O	-27	-5	-2	6	0
O=C(Nc1ccc(NC(=O)c2ccco2)c(Cl)c1)c1ccc2c(c1)OCCO2	-46	-37	-30	-18	-5
O=C(NCC[C@@H]1CC[C@H](NC(=O)c2ccc3c(c2)OCO3)[C@@H](CO)O1)Nc1ccc(Cl)cc1	-25	-48	/	/	/
CC(=O)c1c(C)[nH]c(C(=O)Nc2ccc(C)c(S(=O)(=O)Nc3ccc(C)cc3C)c2)c1C	9	10	58*	47	5
COc1cc(C2C(C#N)=C(N)N(c3cccnc3)C3=C2C(=O)CCC3)ccc1O (stereo not drawn)	-2	-1	15	21	-4
CCOc1ccc2nc(NC(=O)CSc3nc4c(c(=O)n(C)c(=O)n4C)n3C(C)C)sc2c1	-6	/	50*	53*	14
Cc1ccsc1C(=O)OCC(=O)NC1CCCC1	-13	-78	-12	-1	-9
CCc1cc2c(=O)c(-c3cscn3)coc2c(CN(C)C)c1O	-12	/	66*	-63	4
CC(C)(C)c1ccc(NC(=O)COc2ccc(-n3ccnc3)cc2)cc1	/	/	75*	93*	-1
C=CCC[C@H](Cc1ccc(F)cc1)C(=O)OC[C@@H](Cc1c[nH]c2ccccc12)NC(=O)[C@@H](CC=C)CC(=O)N(CCO)Cc1ccccc1	28	8	12	49	7
O=[N+]([O-])c1ccc(O)c(C=Nc2cccc3ccccc23)c1	13	25	36	39	-11
COc1ccc2nc(NC(=O)c3ccccc3F)sc2c1	63*	5	-24	47	-19
OC1CCC2CN3CCc4c([nH]c5ccccc45)C3CC2C1 (stereo not drawn)	/	-15	-5	35	/
CCOC(=O)C(c1ccccc1)C(Nc1ccc(F)cc1)c1ccccn1 (stereo not drawn)	-13	21	-3	22	-1
CCCN(C)C[C@@H]1Oc2cc(C#C[C@H](C)O)ccc2S(=O)(=O)N([C@@H](C)CO)C[C@@H]1C	13	5	/	/	/
COc1cc(C(=O)N2CCN(c3cc(Cl)ccc3Cl)CC2)cc(OC)c1OC	21	60*	-1	29	2
Cc1nnc(N/N=C/c2ccc(Br)cc2)n1N	-9	-13	-24	0	0
COc1ccc(S(=O)(=O)Nc2ccc3c(c2)CC(=O)N([C@H](C)CO)C[C@@H](C)[C@H](CN(C)C)O3)cc1	-23	-2	/	/	/
SMILES	LGR2 inh	EWS-Fli inh	TROY NFkB inh	TWEAK Fn14 block	LMP1 NFkB inh
Cc1cc(-c2ccc(C)c(S(=O)(=O)NCc3ccc(Br)cc3)c2)on1	15	2	32	65*	10
Cc1noc2ncnc(Sc3ccc(Br)cc3)c12	76*	8	64*	66*	8
CSc1ncc(Cl)c(C(=O)Nc2cccc3ccccc23)n1	-3	6	8	-15	2
C[C@H](CO)N1C[C@H](C)[C@@H](CN(C)Cc2ccc(C(=O)Nc3ccccc3N)cc2)Oc2ccc(NC(=O)Nc3ccc(C(F)(F)F)cc3)cc2C1=O	3	21	/	/	/
O=C(NCCCl)NNc1c(Cl)cc(Cl)cc1Cl	4	-70	72*	51*	8
COc1ccc(NC(=O)N[C@H]2CC[C@H](CCn3cc(-c4ccc(F)cc4)nn3)O[C@H]2CO)cc1	-4	7	/	/	/
C[C@@H]1CCCCO[C@@H](CN(C)Cc2ccc3c(c2)OCO3)[C@@H](C)CN([C@H](C)CO)C(=O)c2cc(NC(=O)Nc3cccc4ccccc34)ccc2O1	-1	2	/	/	/
CCC(C)(NC(=O)c1ccc2c(c1)OCO2)C(=O)NC1CCCCC1 (stereo not drawn)	-11	-2	7	51*	1
Cc1cccc(CSC(Nc2ccc(F)cc2)=C(C#N)C#N)c1	?	/	48	64*	6
COc1ccccc1N(Cc1ccccc1)S(=O)(=O)c1cccc(C(=O)Nc2ccccn2)c1	13	-76	-20	-6	10
CC(C)c1c(C(=O)N/N=C/c2ccc(OCc3ccccc3)cc2)nnn1-c1nonc1N	-29	/	-19	-34	-7
CCCCCCc1cc2cc(C(=O)NCc3ccccc3)c(=N)oc2cc1O	0	/	48	-17	-13
COc1ccc(CN(C)C[C@H]2OCCCC[C@H](C)Oc3ccc(NS(=O)(=O)c4c(C)noc4C)cc3C(=O)N([C@H](C)CO)C[C@H]2C)cc1	-17	-1	/	/	/
O=C(CSc1nc(Cc2ccccc2)nc2ccccc12)c1ccc2c(c1)OCCO2	-16	/	9	-102	6
O=C(C#Cc1ccccc1)c1cccc([N+](=O)[O-])c1	-7	67*	17	48	39
COc1cccc(N(C(=O)CCl)C(C(=O)NCCc2ccccc2)c2cccs2)c1 (stereo not drawn)	16	/	-13	59*	36
O=C(Nc1ccc(OCc2ccccc2)cc1)Nc1ccccc1C(=O)NCCCN1CCOCC1	-25	-22	-28	89*	2
COCC(=O)N1CC[C@H]2[C@H](CO)Nc3ccc(C#Cc4ccc(F)cc4)cc3[C@H]21	-5	/	/	/	/
Cc1sc2nc(SCC(=O)OC(C)C)n(C)c(=O)c2c1C	/	/	32	22	47*
COC(=O)c1cc(C(=O)c2cc(Cl)ccc2O)coc1=N	22	-7	4	70*	11
